Screens as filed in PubChem.
Shown are actives, neighbours in structure and some others; about 21% of the full set was active somewhere.
NS1 function inh: inhibitors of influenza NS1 protein function | Potency, µM (titrated, usually from 46.1 µM) | actives 0.4% (n = 270,000) | AID 2326; calls by dose curve; note: actives are rising curves; nearly all actives have a fitted effect of over 50% in size
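In this qHTS, NS1 from influenza A is expressed in budding yeast, where it slows growth. Cells are switched from glucose to 2% galactose medium (pH 6.0, -URA), treated with compound, and growth recovery is read at OD600.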
Pf growth 48h: P. falciparum growth inhibition at 48 hours (one generation) | Potency, µM (top dose mostly 28.7 µM), actives largely listed as inhibitors | actives 5.9% (n = 310,000) | P. falciparum luciferase growth in erythrocytes, 48 h
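Growth was read as firefly luciferase luminescence after a 48 h, 37 C, 5% CO2 exposure of compounds to reporter-bearing P. falciparum cultures (0.1% parasitemia, 2% hematocrit final) in Albumax-supplemented RPMI 1640.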
Sm TGR block: blocks Schistosoma mansoni thioredoxin glutathione reductase; purified TGR, DTNB reduction, TNB absorbance 405 nm; Potency, µM (series often up to 114 µM), most hits filed as inhibitors; actives 3% (n = 360,000); Q962Y6; note: nearly all actives have a fitted effect of over 60% in size
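Kinetic colorimetric format: TGR-catalysed, NADPH-driven DTNB reduction monitored via TNB absorbance. Enzyme dispensed at 20 nM; compound exposure 15 min at room temperature before reaction start.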
Cycloheximide cs: affects cycloheximide protein synthesis inhibition readout, counter-screen | cell reporter, cycloheximide protein synthesis inhibition counterscreen | max response, % | actives 12% (n = 300,000); in the data active = max response mostly above about 13%, no sharp cut-off; inactive = mostly below about 14%; note: read at 38.3 µM for the half of the compounds with a filed dose
Shiga toxin inh: inhibitors of Shiga toxin in Vero cells; Vero cells, Shiga toxin protein synthesis inhibition reporter; inhibition, % at 38.7 µM; actives 9.2% (n = 290,000); in the data active = inhibition mostly above about 28%, no sharp cut-off; inactive = mostly below about 43%
Pf growth 96h: P. falciparum growth inhibition at 96 hours. P. falciparum luciferase reporter growth, 96 h. Potency, µM (series often up to 28.7 µM), hits mostly inhibitors. actives 6.9% (n = 320,000). AID 504834
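P. falciparum expressing integrated firefly luciferase, in erythrocytes at 2% hematocrit, 0.05% parasitemia, incubated with compounds 96 h at 37 C, 5% CO2. Growth inhibition read as loss of luminescence; two-generation exposure targets delayed-death apicoplast inhibitors.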
NS1 inh valid: influenza NS1 function inhibition validation; shares compounds with NS1 function inh; influenza NS1 function cell assay, 15-point titration; activity change, negative = inhibition, % at 32.9 µM; 1,400 tested, under 10 active; AID 492980; calls by dose curve
Flu PR8 replic: reduces influenza A/PR/8/34 replication in MDCK cells; MDCK infected influenza A/PR/8/34, virus titer TCID50; hits give low values; shares compounds with NS1 function inh; virus titer (log TCID50), log10 TCID50 at 5 µM; actives 30% (n = 95); call rule not given here
Hits are given with their value; n = inactive; u = inconclusive; x = no result given; + = active, no number; [ ] = remark or other dose. Unless noted, calls come from the whole dose curve; as a rule, active = well fitted curve in the direction sought with a large enough effect; inconclusive = small, poorly fitted or top-dose-only effect, or another doubt; inactive = no such curve, though single readings can be large; an effect the other way counts as inactive or inconclusive.

SMILES	NS1 function inh	Pf growth 48h	Sm TGR block	Cycloheximide cs	Shiga toxin inh	Pf growth 96h	NS1 inh valid	others
C[C@H]1CN=C(N(C)C)N1CCCC1CCCCC1	x	u	n	x	x	n	x
CON(C)c1nc(Oc2ccc(=O)[nH]n2)nc(N(C)C)n1	u	n	n	n	n	x	n
COc1cccc(C(=O)NCCCn2ccnc2)c1	n	n[5.75 µM]	n	n	n	n	x
CCOc1ccccc1NC(=O)Cn1c(=O)n(Cc2cccs2)c(=O)c2cccnc21	x	x	n	x	x	x	x
Cn1c(-c2ccccc2)cc(=O)c2ccccc21	n	n	n	n	n	n	x
COC(=O)CN1C(=S)N(Cc2ccccc2)C(=O)C1CC(=O)Nc1ccc(Br)cc1 (centres undefined)	11µM	15µM	n	n	n	u	n
COc1ccc(N2C(N)=C(C#N)C(c3cccnc3)C3=C2CC(C)(C)CC3=O)cc1 (centres undefined)	u	u	10µM	n	n	n	n
CCCn1c(CCNc2nc(-c3ccc(Cl)c([N+](=O)[O-])c3)cs2)nc2cc(Cl)c(Cl)cc21	8.9µM	n	n	n	n	n	n	Flu PR8 replic=n
CS(=O)(=O)c1ccc(Cl)c(NC(=O)Cc2ccsc2)c1	n	n	n	n	n	n	x
COc1cc(CCC(=O)N2CCN(c3ccc([N+](=O)[O-])cc3)CC2)cc(OC)c1OC	n	u	n	n	n	u	x
CC1CC2(C)Oc3ccccc3C3OCC1(CO)C(C)C32 (centres undefined)	u	n	n	n	n	x	n
Cc1noc(C)c1-c1ccc2ncnc(NC3CCCc4ccccc43)c2c1 (centres undefined)	x	x	x	n	n	x	x
Cc1cc(C(=O)Nc2ccc(S(=O)(=O)N3CCOCC3)cc2)c(C)o1	n	n	n	n	n	n	x
CC(=O)c1ccc(N2CCN(C(=O)c3cc(-c4ccc5c(c4)OCO5)nc4ccccc34)CC2)cc1	13µM	6.6µM	n	20	36	n	n	Flu PR8 replic=n
COc1ccc(-n2nnc(-c3nc(-c4cccs4)no3)c2N)cc1OC	x	x	n	x	x	x	x
O=C(CCn1cnnn1)Nc1cccc(F)c1	x	n	n	n	n	u	x
CCOc1ccc(NC(=O)c2cccnc2C(=O)O)cc1	4.5µM	n	n	n	n	n	n
Cc1c(N/N=C(\C#N)C(=O)c2ccc(Cl)cc2)c(=O)n(-c2ccccc2)n1C	u	11.7µM	n	n	n	n	u
O=C1CNC(=S)N1CCc1ccc(O)c(O)c1	u	u	1.78µM	n	n	n	n
Cc1ccc(C(=O)Nc2ccccc2C(=O)O)cc1S(=O)(=O)NC1CCCCC1	14.1µM	n	n	n	n	n	n	Flu PR8 replic=n
Cc1cc(C(=O)COc2cccnc2[N+](=O)[O-])c(C)n1-c1ccccc1F	u	n	n	40	87	n	n
CCCn1c(=O)c(Cc2ccccc2)c(O)c2ccccc21	u	n	n	n	n	n	n
COc1ccc(C=C(c2nc3ccccc3s2)c2nc3ccccc3s2)cc1O	16µM	u	n	89	+	u	n
COc1ccccc1N1CCN(C(=O)C2CCCN(S(=O)(=O)c3ccc4c(c3)CCCN4C(C)=O)C2)CC1 (centres undefined)	u	u	n	n	n	n	n
COc1cc2c(cc1OC)/C(=C/C(=O)N1CCOCC1)NC(C)(C)C2	u	n	n	n	n	u	n
SMILES	NS1 function inh	Pf growth 48h	Sm TGR block	Cycloheximide cs	Shiga toxin inh	Pf growth 96h	NS1 inh valid	others
N#CCC(=O)NN=C1CCCCCCCCCCC1	1.8µM	n	n	n	n	n	n
Cc1ccc(S(=O)(=O)N2CCC(C(=O)NCc3ccncc3)CC2)cc1	n	n	n	n	n	n	x
Cc1ccc(C)n1NC(=O)c1ccc(O)cc1	11µM	x	n	n	n	n	n
CC1CCc2nn(CC(=O)Nc3cccc(C(F)(F)F)c3)c(=O)cc2C1 (centres undefined)	x	x	n	x	x	x	x
CC(=O)c1ccc(NC(=O)COC(=O)c2c3c(nc4ccccc24)/C(=C\c2cccs2)CCC3)cc1	u	u	n	15	n	u	n
CCOC(=O)c1ccc(NC(=O)CSc2nnc(CCc3ccc(C)o3)n2-c2ccccc2)cc1	1.4µM	u	u	n	n	u	n	Flu PR8 replic=n
Cc1ccc(OCCC(=O)OCC(=O)Nc2ccc3c(c2)OCO3)cc1	x	n	n	x	x	n	x
O=C(CSc1nc(O)c(Cc2ccccc2)c(=O)[nH]1)N1CCOCC1	u	u	n	n	n	n	n	Flu PR8 replic=n
CCc1ccc(-c2nc(CSCC(=O)N3CCN(c4ccccn4)CC3)c(C)o2)cc1	n	n	n	n	n	x	x
CC(=O)C1=C(O)C(=O)N(c2ccc(Br)cn2)C1c1cccc([N+](=O)[O-])c1 (centres undefined)	n	n	n	n	n	u	x
COc1cccc(NS(=O)(=O)c2ccc3c(c2)C2C=CCC2C(c2ccc(C(=O)O)cc2)N3)c1 (centres undefined)	10µM	n	u	n	n	n	n
COc1cc(CNc2ccc(CNc3ncn[nH]3)cc2)ccc1OCc1ccccc1	u	n	n	48	40	n	n
COc1ccc(C(c2sc3nc(C)nn3c2O)N2CCN(CCO)CC2)cc1OC (centres undefined)	n	n	n	n	n	n	x
CCCC(O)c1nc2ccccc2n1CCCCOc1ccc(OC)cc1 (centres undefined)	x	x	n	x	x	x	x
CC(=O)c1c(C)[nH]c(C(=O)N(C)CC(=O)Nc2ccc(Cl)c(C(F)(F)F)c2)c1C	n	n	n	n	n	n	x
N#C/C(=C\c1cn(CCOc2ccccc2)c2ccccc12)C(=O)NCc1ccco1	u	u	n	16	n	n	n
COc1ccccc1/C=N/NC(=O)c1ccc(C)nc1	n	n	n	n	n	u	x
COc1ccc(NC(=S)Nc2cccc(S(=O)(=O)N3CCCCC3)c2)cc1	13µM	n	35µM	n	n	n	n
c1ccc(-c2n[nH]c3c2CCC3)cc1	n	n	n	n	n	n	x
COc1ccc(/C=C\C(=O)NCc2ccc3c(c2)cc(C)n3C)cc1OC	11µM	u	n	n	n	u	n	Flu PR8 replic=n
